TDP1 cell CPT = DT40-hTDP1 cell growth loss with CPT; AID 686979; Potency, µM (top dose mostly 46.2 µM), usual class: inhibitors; chicken DT40 Tdp1-/-;hTDP1 cells + 20 nM CPT, ATP luminescence, 48 h; actives 12% (n = 420,000); note: nearly all actives have a fitted effect of over 55% in size
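Chicken DT40 Tdp1-/- cells stably complemented with human TDP1 were seeded at 400 cells/well in medium containing 20 nM camptothecin, exposed to pin-transferred compounds, and grown at 37 °C for at least 48 hr. Viability was read as ATP luminescence.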
HT1080 IDH1KD tx = toxicity to HT-1080 IDH1 knockdown cells (counter line). HT-1080 IDH1 knockdown viability, ATP luminescence, 48 h. Potency, µM (titrated, usually from 46.1 µM), actives largely listed as cytotoxic. actives 2% (n = 360,000). AID 686971
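IDH1KD HT-1080 cells, 750/well, RPMI + 5% FBS; compound pinned after 2 h settling; 48 h, 37 °C; CellTiter-Glo luminescence; % activity normalised to DMSO and no-cell wells; curves fitted, classed by r2 and efficacy.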
DT40 TDP1 no CPT = qHTS for Inhibitors of human tyrosyl-DNA phosphodiesterase 1 (TDP1): qHTS in cells in absence of CPT | DT40 Tdp1-/- hTDP1 cells, no CPT, ATP luminescence, 48 h | Potency, µM (titrated, usually from 46.2 µM), actives largely listed as inhibitors | actives 15% (n = 420,000) | AID 686978, 2013; note: nearly all actives have a fitted effect of over 55% in size
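Cells were dispensed at 400 per well, compounds added by pin tool, plates incubated ≥48 hr at 37 °C, then CellTiter-Glo added for 30 min at room temperature before luminescence reading. Line: DT40 Tdp1-/- complemented with hTDP1; camptothecin omitted.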
uPA generation = cell surface uPA generation inhibition | actives 0.31% (n = 330,000) | Potency, µM (highest dose often 38.3 µM), most hits filed as inhibitors | cell surface uPA generation assay, qHTS; active = well fitted inhibition curve with a large enough effect; inconclusive = small, poorly fitted or top-dose-only effect; inactive = no such curve, though single readings can be large or run the other way; tested in mouse RAW 264.7 cells; note: nearly all actives have a fitted effect of over 55% in size
IL1B secr inh = blocks inflammasome-driven IL-1 beta release. THP-1 LPS/ATP IL-1B secretion, AlphaLISA, 16 h; active compounds read low. activity change, % at 57.5 µM. actives 4.7% (n = 360,000). AID 743279; in the data active = activity change below about -50%; inconclusive = mostly about -30% to -49%
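Secreted IL-1B measured by AlphaLISA bead assay after 16 h compound exposure of THP-1 cells; compounds (final up to 57.5 uM) added 1 h before LPS (250 ng/mL) and ATP (1.25 mM) stimulation; lower signal means less secretion.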
HT1080-NT tox = kills 2HG-producing HT-1080-NT fibrosarcoma cells; actives 1.6% (n = 360,000); Potency, µM (series often up to 46.1 µM), usual class: cytotoxic; HT-1080-NT fibrosarcoma viability, CellTiter-Glo ATP luminescence, 48 h; AID 686970;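 note: NT is the 2HG producing partner of a matched IDH1 knockdown line; nearly all actives have a fitted effect of over 55% in size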
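A 48-hour cytotoxicity screen used HT-1080-NT cells plated 2 hours before compound delivery. ATP-based CellTiter-Glo luminescence measured viability, normalized to DMSO and no-cell controls.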
Large screens that a line does not name were inactive. Hits are enriched below; roughly 19% of the tested compounds scored in any of these assays. Unless noted, calls come from the whole dose curve; as a rule, active = well fitted curve in the direction sought with a large enough effect; inconclusive = small, poorly fitted or top-dose-only effect, or another doubt; inactive = no such curve, though single readings can be large; an effect the other way counts as inactive or inconclusive.

COCCNC(=O)C1CCCN(C(=O)COc2ccc(C(C)(C)C)cc2)CC1 (configuration not stated)	DT40 TDP1 no CPT inconclusive (no result: uPA generation)
COc1ccc(-n2c(=O)c(C)nc3cnc(N4CCNCC4)nc32)cc1	none (no result: HT1080 IDH1KD tx, uPA generation, IL1B secr inh, HT1080-NT tox)
CNC(=O)c1ccsc1NC(=O)CS(=O)(=O)c1ccc(Cl)cc1	TDP1 cell CPT inconclusive
COc1cc(C(=O)Nc2ccc3oc(-c4cccnc4)nc3c2)cc(OC)c1OC	TDP1 cell CPT 5.62µM, DT40 TDP1 no CPT 20.6µM
O=C(OCc1cn([C@@H]2C[C@H](c3ccc(Cl)cc3)N(C(=O)C3CCCCC3)C[C@H]2O)nn1)c1ccccc1	HT1080 IDH1KD tx inconclusive, DT40 TDP1 no CPT inconclusive (no result: uPA generation)
COc1cc(-c2noc(-c3ccc(NCc4ccco4)c([N+](=O)[O-])c3)n2)cc(OC)c1OC	TDP1 cell CPT 11.6µM, DT40 TDP1 no CPT 7.31µM (no result: HT1080 IDH1KD tx, uPA generation, IL1B secr inh, HT1080-NT tox)
Cc1cc(NC(=O)CSCC(=O)OCc2nnc(-c3ccc(F)cc3)o2)no1	none
COc1ccc2cc(/C(C)=N/NC(=O)c3cc(C)oc3C)ccc2c1	TDP1 cell CPT inconclusive, DT40 TDP1 no CPT inconclusive (no result: uPA generation)
CC(C)COc1ccc(C(=O)CCN2CCCCC2)cc1	TDP1 cell CPT 5.17µM, HT1080 IDH1KD tx inconclusive, DT40 TDP1 no CPT 2.91µM, HT1080-NT tox 18.4µM
O=S(=O)(NCc1cn2ccsc2n1)c1ccc(Oc2ccccc2)cc1	TDP1 cell CPT 9.2µM, DT40 TDP1 no CPT 10µM
Fc1ccc(-n2ncc3c(Nc4ccc5c(c4)OCCO5)ncnc32)cc1	TDP1 cell CPT 13µM, DT40 TDP1 no CPT 29µM (no result: HT1080 IDH1KD tx, uPA generation, IL1B secr inh, HT1080-NT tox)
COc1cc(C=O)ccc1OCCSc1ccc(Cl)cc1	none (no result: uPA generation)
CSCCC1NC(=O)N(CC(=O)Nc2ccc3c(c2)OCCO3)C1=O (configuration not stated)	none
C[C@H]1C(=O)N(C)CCN1Cc1cn(C)nc1-c1ccc(Oc2ccccc2)cc1	TDP1 cell CPT inconclusive, DT40 TDP1 no CPT inconclusive
COc1ccc(OC)c(C2=CC(=O)C[C@H](c3ccc(F)cc3)C2)c1	TDP1 cell CPT inconclusive, IL1B secr inh inconclusive (no result: uPA generation)
CCOC(=O)C1(Cc2ccccc2)NC(c2ccccc2F)C2C(=O)N(CC)C(=O)C21 (configuration not stated)	TDP1 cell CPT 23µM, DT40 TDP1 no CPT 7.3µM
CC(=O)c1ccccc1NC(=O)COC(=O)c1c(C)nn(-c2ccccc2)c1C	TDP1 cell CPT inconclusive, DT40 TDP1 no CPT 15µM, IL1B secr inh inconclusive
CCOc1cc2[nH]c(=S)n(Cc3ccc(C(=O)NCCN(CC)CC)cc3)c(=O)c2cc1OCC	TDP1 cell CPT inconclusive, HT1080 IDH1KD tx inconclusive, DT40 TDP1 no CPT inconclusive, IL1B secr inh -99, HT1080-NT tox inconclusive
CCC1(c2ccccc2)NC(=O)N(CC(=O)Nc2ccc(N3CCCC3)cc2C)C1=O (configuration not stated)	none
O=C(Nc1ccc([N+](=O)[O-])cc1)N1CCc2ccccc2C1	HT1080 IDH1KD tx 11.6µM, DT40 TDP1 no CPT inconclusive, IL1B secr inh -89.9
COc1cccc(Nc2ccc([N+](=O)[O-])c3nonc23)c1	TDP1 cell CPT inconclusive, HT1080 IDH1KD tx 23µM, HT1080-NT tox 15µM
N#Cc1ccc(NC2c3ccccc3CC2O)cc1 (configuration not stated)	TDP1 cell CPT inconclusive, DT40 TDP1 no CPT inconclusive
CC(C)N(Cc1ccccc1)C(=O)CN1c2cccc3cccc(c23)S1(=O)=O	TDP1 cell CPT inconclusive, DT40 TDP1 no CPT inconclusive
CC(C)c1ccc(NC(=O)Nc2nc(C(N)C3CCCCC3)cs2)cc1 (configuration not stated)	TDP1 cell CPT inconclusive, HT1080 IDH1KD tx 20.6µM, DT40 TDP1 no CPT inconclusive, IL1B secr inh -113.4, HT1080-NT tox inconclusive (no result: uPA generation)
CO[C@H](C(=O)N(C)C[C@@H]1OCc2ccccc2-c2c(n(C)c3ccccc23)C(=O)N([C@H](C)CO)C[C@@H]1C)c1ccccc1	DT40 TDP1 no CPT inconclusive (no result: uPA generation)
CCOC(=O)c1cnc2c(ccc3ccccc32)c1Nc1ccc(OC)c(OC)c1	TDP1 cell CPT 4.6µM, DT40 TDP1 no CPT 4.6µM (no result: HT1080 IDH1KD tx, uPA generation, IL1B secr inh, HT1080-NT tox)
CC/C(=N/NC(=O)c1ccc2c(c1)OCO2)c1ccccc1O	TDP1 cell CPT 6.51µM, HT1080 IDH1KD tx 23.1µM, DT40 TDP1 no CPT 3.66µM, uPA generation inconclusive
COc1ccc(-n2c(C)nc3cc(C(=O)NC4CCCC4)ccc32)cc1	none (no result: HT1080 IDH1KD tx, uPA generation, IL1B secr inh, HT1080-NT tox)
C[C@H]1CN([C@@H](C)CO)C(=O)CCCn2nncc2CO[C@@H]1CN(C)Cc1ccc(C(F)(F)F)cc1	none (no result: uPA generation)
CCN(CC)Cc1nc2c(c(=O)[nH]1)C1(CCCC1)Cc1ccccc1-2	TDP1 cell CPT 20.6µM, DT40 TDP1 no CPT inconclusive (no result: uPA generation)
CCN(CC)C(=O)C1CCN(Cc2cn(C)nc2-c2ccc(Oc3ccccc3)cc2)CC1	TDP1 cell CPT inconclusive, DT40 TDP1 no CPT 21µM
CN1C[C@H]2CON(C)[C@H]2C[C@H]1c1cccc(-c2ccccc2)c1	none
CCOC(=O)c1c(NC(=O)c2ccc(-n3cnnn3)cc2)sc2c1CCCC2	TDP1 cell CPT 12µM, DT40 TDP1 no CPT 16µM
CN(C)C(CNC(=O)c1ccc(S(=O)(=O)Nc2ccccc2F)cc1)c1ccco1 (configuration not stated)	DT40 TDP1 no CPT inconclusive
CCCOc1ccc(CCC(=O)N/N=C/c2ccc([N+](=O)[O-])o2)cc1	TDP1 cell CPT 16µM, uPA generation inconclusive
CCCCn1c(CN2CCN(C(=O)OCC)CC2)nc2c1c(=O)n(C)c(=O)n2C	TDP1 cell CPT 12µM, DT40 TDP1 no CPT 9.2µM (no result: uPA generation)
O=S(=O)(NCCN1CCOCC1)c1ccc2c(c1)OCCO2	IL1B secr inh -74
CCCCCOC(=O)C1=C(C)Nc2nnnn2C1c1ccccc1Cl (configuration not stated)	TDP1 cell CPT inconclusive, HT1080 IDH1KD tx 21µM, DT40 TDP1 no CPT 21µM, HT1080-NT tox 13µM
CC1Cc2nc(SCC(=O)N3CCCC3)n(C)c(=O)c2S1 (configuration not stated)	none
COc1ccccc1NS(=O)(=O)c1cccc(NC(=O)NCCCl)c1	TDP1 cell CPT 21µM, DT40 TDP1 no CPT inconclusive
Cc1ccc2c(CC(=O)Nc3c(C(=O)c4ccc(F)cc4)oc4ccccc34)coc2c1	none (no result: HT1080 IDH1KD tx, uPA generation, IL1B secr inh, HT1080-NT tox)
C[C@H]1CN(CCc2ccccc2)C(=O)[C@@H]1CC(=O)Nc1ccc(Br)cc1	none (no result: uPA generation)
CC(=O)N(C)C[C@@H]1Oc2ncc(Br)cc2C(=O)N([C@H](C)CO)C[C@@H]1C	none (no result: uPA generation)
O=C(CCS(=O)(=O)c1ccc(F)cc1)N1CCOCC1	none
O=C(CNC(=O)c1ccccc1)NCC(=O)OCC(=O)c1ccc2ccccc2c1	TDP1 cell CPT inconclusive (no result: HT1080 IDH1KD tx, uPA generation, IL1B secr inh, HT1080-NT tox)
COc1ccc(OCCN2C(=O)c3cccc(N)c3C2=O)cc1	none
Cc1ccc(Cc2c(-c3ccc(Cl)cc3)nc3c(Cl)cc(C(F)(F)F)cn23)cc1	TDP1 cell CPT inconclusive, DT40 TDP1 no CPT 18µM (no result: uPA generation)

Screens from PubChem BioAssay.
